# Measured values from PubChem BioAssay (NCATS).
# Records with an inconclusive call do not appear. Active and inactive are the calls of the source. Unless noted, calls come from the whole dose curve; as a rule, active = well fitted inhibition curve with a large enough effect; inconclusive = small, poorly fitted or top-dose-only effect; inactive = no such curve, though single readings can be large or run the other way.
# Tests used:
# [1] = qHTS profiling of the MIPE4 collection as inhibitors of Plasmodium falciparum (DD2) proliferation (Rep 2) (AID 743346; call rule not given here); details: P. falciparum Dd2 in erythrocytes, SYBR Green DNA, 72 h; at 28.5 µM unless noted
# Outline: (§1)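 Erythrocytes infected with P. falciparum (0.3% parasitemia, 2.5% hematocrit) incubated with compounds 72 h at 37 C, 5% CO2. Lysis with saponin/Triton buffer containing SYBR Green I, overnight at room temperature in the dark; DNA fluorescence (485/535 nm) normalised to 0.29 uM artemisinin and DMSO.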
# [2] = qHTS profiling of the MIPE4 collection as inhibitors of Plasmodium falciparum (HB3) proliferation (AID 743347; call rule not given here;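 note: plate controls were DMSO vehicle wells for no effect and artemisinin wells for full effect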); details: P. falciparum HB3 in erythrocytes, SYBR Green DNA, 72 h; at 28.5 µM unless noted
# Outline: as §1
# [3] = High-throughput drug toxicity screening in the BPDCN cell line Cal-1 (AID 1224825; call rule not given here); details: Cal-1 BPDCN cell viability, qHTS; at 45.8 µM (top of the series) unless noted
# Outline: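 500 Cal-1 cells/well, RPMI + glutamine + 10% FBS (phenol red-free); cpd added by pin tool; 48 h, 37C, 5% CO2; CTG 15 min RT, lumi read. Normalised: DMSO 100%, bortezomib 9.2 uM 0%.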
# [4] = qHTS assay for measurement of the activity of small molecule inhibitors on Zika virus induced Caspase-3 activity in human astrocytoma cells (AID 1224859);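 note: plate controls were ZIKV-infected untreated cells for no effect and uninfected cells for full effect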
# Outline: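 Readout is luminescence from Caspase-Glo 3/7 added after a 6 h ZIKV infection (2 FFU/cell) of compound-pretreated (1 h) SNB-19 cells; data expressed as % inhibition versus uninfected and infected wells.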
# [5] = qHTS Screen of the MIPE 4.0 Collection Against Ewings Sarcoma (RDES) (AID 1259252);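 note: 100% = DMSO-treated cells and 0% = medium-only wells without cells; nearly all actives have a fitted effect of over 35% in size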
# Outline: (§2)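 CellTiter-Glo luminescence after 48 h compound exposure (titration) gave viability; percent activity used DMSO-treated cells as no inhibition and medium-only wells as full inhibition. Cells grown in RPMI/5% FBS, dosed 4 h post-seeding.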
# [6] = qHTS Screen of the MIPE 4.0 Collection Against Ewings Sarcoma (EW8) (AID 1259255); note: nearly all actives have a fitted effect of over 35% in size; note: potency is the fitted concentration of half-maximal effect;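 for viability: 100% = DMSO-treated cells and 0% = medium-only wells without cells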
# Outline: as §2
# [7] = qHTS Screen of the MIPE 4.0 Collection Against Ewings Sarcoma (TC32) (AID 1259256); note: nearly all actives have a fitted effect of over 45% in size; note: potency is the fitted concentration of half-maximal effect
# Outline: as §2
# [8] = qHTS assay for measurement of the activity of small molecule inhibitors on Zika virus induced Caspase-3 activity in human iPSC derived neural progenitor cells (hNPCs) (AID 1224857); note: % of control where 0% means no effect; nearly all actives have a fitted effect of over 65% in size
# Outline: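 Quantitative HTS format: human iPSC neural progenitors, 1 h compound pretreatment, ZIKV 2 FFU/cell for 6 h at 37 C. Percent inhibition derived from luminescent caspase-3/7 signal between uninfected and infected controls.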
# [9] = High-throughput drug toxicity screening in the BPDCN cell line Gen2.2 (AID 1224824; call rule not given here;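 note: cells exposed to compounds for 48 h before reading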); details: Gen2.2 BPDCN cells; at 45.8 µM (top of the series) unless noted
# Outline: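 Readout is ATP luminescence from Gen2.2 cells after two days of drug exposure in serum-containing medium at 37 °C. Values express percent activity, with vehicle defining full signal and 9.2 uM bortezomib defining zero.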
# [10] = qHTS Screen of the MIPE 4.0 Collection Against Ewings Sarcoma (TC71) (AID 1259253); note: nearly all actives have a fitted effect of over 40% in size; note: potency is the fitted concentration of half-maximal effect
# Outline: as §2
smiles,measurement,setting,value
CC(=Cc1ccccc1)C=C1SC(=S)N(CC(=O)O)C1=O,"parasite growth, % of control (lower = inhibition)",[1],81.2%
same,"growth, % of control",[2],98.1%
same,viability (% of control),[3],125%
same,Potency,[4],inactive
same,Potency,[5],inactive
same,Potency,[6],inactive
same,Potency,[7],inactive
CCOc1ccc(Nc2nc(-c3c(C)nc4ccccn34)cs2)cc1,"parasite growth, % of control (lower = inhibition)",[1],15.8%
same,"growth, % of control",[2],4.43%
same,viability (% of control),[3],7.46%
same,Potency,[8],inactive
same,Potency,[4],inactive
same,Potency,[7],inactive
O=c1cc(-c2ccccc2)oc2cc(O)cc(O)c12,"parasite growth, % of control (lower = inhibition)",[1],49.8%
same,"growth, % of control",[2],43.5%
same,"cell viability, % of control (lower = more cytotoxic)",[9],45.9%
same,viability (% of control),[3],52.1%
same,Potency,[7],inactive
CC(C)(Cc1ccc2ccccc2c1)NC[C@@H](O)COc1cccc(Cl)c1C#N,"parasite growth, % of control (lower = inhibition)",[1],59.5%
same,"growth, % of control",[2],92%
same,viability (% of control),[3],12.4%
same,Potency,[8],inactive
same,Potency,[7],14.8 µM (active)
O=C(O)CCC1CCC(c2cc(F)ccc2F)(S(=O)(=O)c2ccc(Cl)cc2)CC1 (stereo unspecified),"parasite growth, % of control (lower = inhibition)",[1],51.1%
same,"growth, % of control",[2],82.6%
same,viability (% of control),[3],9.48%
same,Potency,[8],inactive
same,Potency,[4],inactive
same,Potency,[7],11.8 µM (active)
O=C(O)[C@H]1O[C@H](Oc2cc3oc(-c4ccccc4)cc(=O)c3c(O)c2O)[C@H](O)[C@@H](O)[C@H]1O,"parasite growth, % of control (lower = inhibition)",[1],57.6%
same,"growth, % of control",[2],96.3%
same,viability (% of control),[3],105%
same,Potency,[8],inactive
same,Potency,[4],inactive
same,Potency,[7],18.7 µM (active)
O=C1NC(=O)C(=Cc2cccc(C(F)(F)F)c2)S1,"parasite growth, % of control (lower = inhibition)",[1],76.4%
same,"growth, % of control",[2],96.2%
same,viability (% of control),[3],110%
same,Potency,[8],inactive
CC(=O)OC1C(C)OC(Oc2c(-c3ccc(O)cc3)oc3cc(O)cc(O)c3c2=O)C(O)C1OC(C)=O (stereo unspecified),"parasite growth, % of control (lower = inhibition)",[1],32.5%
same,"growth, % of control",[2],4.99%
same,viability (% of control),[3],7.44%
same,Potency,[8],inactive
same,Potency,[4],inactive
same,Potency,[6],inactive
same,Potency,[7],inactive
CN(C[C@@H]1COCCO1)S(=O)(=O)Nc1ccc2ccc3ncc(-c4cnn(C)c4)cc3c(=O)c2c1,"growth, % of control",[2],7.9%
same,viability (% of control),[3],7.57%
same,Potency,[8],inactive
same,Potency,[4],inactive
same,Potency,[6],18.7 µM (active)
CC(C)OC(=O)CCCC=CC[C@@H]1[C@H](C=C[C@@H](O)COc2cccc(C(F)(F)F)c2)[C@H](O)C[C@@H]1O,"parasite growth, % of control (lower = inhibition)",[1],33.1%
same,"growth, % of control",[2],15.8%
same,viability (% of control),[3],63.7%
same,Potency,[4],inactive
same,Potency,[5],inactive
same,Potency,[10],16.6 µM (active)
same,Potency,[7],inactive
Cc1nnc(C(C)C)n1C1C[C@H]2CC[C@@H](C1)N2CC[C@H](NC(=O)C1CCC(F)(F)CC1)c1ccccc1 (stereo partly specified),"parasite growth, % of control (lower = inhibition)",[1],55.4%
same,"growth, % of control",[2],92.4%
same,"cell viability, % of control (lower = more cytotoxic)",[9],75.3%
same,viability (% of control),[3],104%
same,Potency,[7],26.4 µM (active)
Cc1ccc(Nc2cc(-c3cccc(N4C(=O)c5ccccc5C4=O)c3)ncn2)cc1NS(C)(=O)=O,"parasite growth, % of control (lower = inhibition)",[1],76.5%
same,"growth, % of control",[2],97.4%
same,viability (% of control),[3],13.1%
same,Potency,[8],inactive
COc1ccc(Cc2nccc3cc(OC)c(OC)cc23)cc1OC,Potency,[10],18.7 µM (active)
C[C@@H]1CCN(C(=O)CC#N)C[C@H]1N(C)c1ncnc2[nH]ccc12,Potency,[10],inactive
same,Potency,[6],inactive
Nc1ncnc2c1ncn2[C@@H]1O[C@H](CO)C[C@@H]1O,Potency,[6],inactive
